# Experimental data reported in ChEMBL document CHEMBL3433997, “St. Jude Leishmania screening dataset” (2016).
# Experiments:
# Type in all cases: functional
# [1] = target: Solute carrier family 2, facilitated glucose transporter member 1 (Homo sapiens) (UniProt P11166); assay: ST_JUDE_LEISH: Cytotoxicity at 2uM final concentration against transgenic Leishmania Mexicana promastigotes LmGLUT1 that are glucose transport deficient and complemented with the human glucose transporter GLUT1. Activity is measured by DNA content using SYBR green in vitro
# Sequence of Solute carrier family 2, facilitated glucose transporter member 1 (Homo sapiens) (P11166 whole entry): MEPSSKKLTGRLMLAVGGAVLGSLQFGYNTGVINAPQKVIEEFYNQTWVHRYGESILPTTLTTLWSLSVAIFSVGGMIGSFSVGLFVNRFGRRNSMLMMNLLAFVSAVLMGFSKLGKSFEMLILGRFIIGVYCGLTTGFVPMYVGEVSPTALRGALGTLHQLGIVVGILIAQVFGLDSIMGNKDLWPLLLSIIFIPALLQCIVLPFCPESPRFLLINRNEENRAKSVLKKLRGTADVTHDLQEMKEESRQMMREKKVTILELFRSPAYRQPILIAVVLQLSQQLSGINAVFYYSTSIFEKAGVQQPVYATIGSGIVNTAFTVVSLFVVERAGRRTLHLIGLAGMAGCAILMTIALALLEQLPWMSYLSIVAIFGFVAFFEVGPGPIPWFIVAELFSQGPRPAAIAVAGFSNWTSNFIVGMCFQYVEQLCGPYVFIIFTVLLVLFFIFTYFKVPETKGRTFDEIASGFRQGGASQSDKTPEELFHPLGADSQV
# [2] = target: Hexose transporter 1 (Plasmodium falciparum) (UniProt O97467); assay: ST_JUDE_LEISH: Cytotoxicity at 2uM final concentration against transgenic Leishmania Mexicana promastigotes LmPfHT that are glucose transport deficient and complemented with the Plasmodium falciparum hexose transporter. Activity is measured by DNA content using SYBR green in vitro
# [3] = target: Glucose transporter (Leishmania mexicana) (UniProt O61059); assay: ST_JUDE_LEISH: Cytotoxicity at 2uM final concentration against transgenic Leishmania Mexicana promastigotes LmGT2 that are glucose transport deficient and complemented with the L. Mexicana glucose transporter 2. Activity is measured by DNA content using SYBR green in vitro
compound,measurement,setting,value
CN(Cc1ccccc1)C1CCCN(c2cc(NC(=O)c3ccc(F)cc3)ccn2)C1 (centres undefined),inhibition,[1],-0.91%
same,inhibition,[2],-2.04%
same,inhibition,[3],0.07%
CCCCCCCCOc1ccc(N2C(N)=NC(N)=NC2(C)C)cc1,inhibition,[1],2.56%
same,inhibition,[2],3.69%
same,inhibition,[3],-0.03%
CC1(C)CC(NCCCCCCCOc2ccc(OCc3ccccc3)cc2)CC(C)(C)N1,inhibition,[1],103%
same,inhibition,[2],102%
same,inhibition,[3],55.4%
C=CCOC(=O)N1CCC(CNCc2ccc(-c3cccc(-c4nc5cc(F)ccc5[nH]4)c3)cc2)C1 (centres undefined),inhibition,[1],1.77%
same,inhibition,[2],2.36%
same,inhibition,[3],3.88%
Cc1sc2nc(CN3CCCC3)nc(-n3c(NCCO)nc4ccccc43)c2c1C,inhibition,[1],4.18%
same,inhibition,[2],5.54%
same,inhibition,[3],5.9%
CC1(C)NC(N)=NC(=N)N1OCCc1cccc2ccccc12,inhibition,[1],2.21%
same,inhibition,[2],10.7%
same,inhibition,[3],4.71%
Cc1ccccc1C1CCN(c2ccc(C(=O)NC3CC3)cn2)CC1,inhibition,[1],-0.44%
same,inhibition,[2],1.26%
same,inhibition,[3],0.57%
Cn1ccnc1Sc1ncccc1[N+](=O)[O-],inhibition,[1],-2.32%
same,inhibition,[2],0.92%
same,inhibition,[3],1.8%
N=C(N)NN=Cc1ccc2ccc3ccccc3c2c1,inhibition,[1],5.52%
same,inhibition,[2],7.75%
same,inhibition,[3],4.14%
O=C(N[C@H]1CCN(CCc2ccc(O[C@H]3CCNC3)c(F)c2)C1)c1ccc(Cl)c(Cl)c1,inhibition,[1],8.17%
same,inhibition,[2],9.6%
same,inhibition,[3],9.34%
CCCCCCOc1ccc(C(=O)NCCCC2CCCN(CCCCCNC(=O)C=Cc3ccc(Cl)c(Cl)c3)C2)cc1 (centres undefined),inhibition,[1],-0.52%
same,inhibition,[2],0.51%
same,inhibition,[3],1.31%
O=C(NC1CCCC1)c1cc2c(=O)n3ccccc3nc2[nH]/c1=N/CCc1ccccc1,inhibition,[1],11.5%
same,inhibition,[2],8.49%
same,inhibition,[3],5.94%
COc1ccccc1C(=O)Nc1ccc(Nc2nc(C)cc(N3CCOCC3)n2)cc1,inhibition,[1],4.83%
same,inhibition,[2],4.3%
same,inhibition,[3],5.97%
Nc1nccc2ccc(OC3CCCCC3)cc12,inhibition,[1],0.26%
same,inhibition,[2],1.26%
same,inhibition,[3],1.91%
Cc1cc(N[C@@H](Cc2ccccc2)C(=O)NC2CCCC2)nc(NCCCOC(C)C)n1,inhibition,[1],7.62%
same,inhibition,[2],3.46%
same,inhibition,[3],0.61%
CN1CCc2cc(NS(=O)(=O)c3ccc(-c4ccc(Cl)cc4)cc3)c(OCCCN3CCCCC3)cc2CC1,inhibition,[1],1.09%
same,inhibition,[2],-0.92%
same,inhibition,[3],0.92%
CCc1nc(N)nc(N)c1-c1ccc2c(c1)CCCC2,inhibition,[1],2.54%
same,inhibition,[2],3.35%
same,inhibition,[3],2%
CCOC(=O)c1ccc(-n2c(C)cc(C=C3SC(=Nc4ccccc4)N(C4CCCC4)C3=O)c2C)cc1,inhibition,[1],3.76%
same,inhibition,[2],3.52%
same,inhibition,[3],4.67%
NC(=O)c1cc2nc(Nc3ccc(F)cc3)nc(Nc3ccc(S(N)(=O)=O)cc3)c2[nH]1,inhibition,[1],1.3%
same,inhibition,[2],0.26%
same,inhibition,[3],0.35%
CCCC[C@@H](C(=O)NCc1ccccc1C(F)(F)F)N1C(=O)CCC1C(=O)Nc1ccc([N+](=O)[O-])cc1 (some centres undefined),inhibition,[1],1.1%
same,inhibition,[2],2.37%
same,inhibition,[3],2.75%
CN(Cc1cccc(O)c1)C1CCN(c2cc(NC(=O)c3ccc(F)cc3)ccn2)CC1,inhibition,[1],2.02%
same,inhibition,[2],3.1%
same,inhibition,[3],3.78%
Cn1cncc1C(=O)Nc1cccc(-c2ccc(-c3nc4cc(F)ccc4[nH]3)cc2)c1,inhibition,[1],0%
same,inhibition,[2],-0.68%
same,inhibition,[3],3.3%
COC(=O)c1ccc2nc(-c3ccc(C(=O)NCc4ccc(Cl)c(Cl)c4)cc3)[nH]c2c1,inhibition,[1],3.81%
same,inhibition,[2],3.6%
same,inhibition,[3],3.51%
COc1ccc2nccc([C@@H](O)CN3CCC(NCc4cc5c(Cl)cccc5[nH]4)CC3)c2c1,inhibition,[1],10.6%
same,inhibition,[2],14.7%
same,inhibition,[3],2.34%
COc1ccc(-c2ccc(NC(=O)c3cccc(C#N)c3)cc2)cc1CN1CCCC(C(N)=O)C1 (centres undefined),inhibition,[1],3.09%
same,inhibition,[2],2.51%
same,inhibition,[3],5.2%
O=C(Nc1cccc(CN2CCCN(Cc3ccc(O)cc3)CC2)c1)c1ccc2ccccc2c1,inhibition,[1],4.27%
same,inhibition,[2],4.08%
same,inhibition,[3],3.93%
NCC(=O)NC12CC3CC(CC(C3)C1)C2,inhibition,[1],1.01%
same,inhibition,[2],2.25%
same,inhibition,[3],1.66%
Oc1ccccc1CNCc1ccc(-c2cnc(N3CCCC(c4ccccc4)C3)nc2)cc1 (centres undefined),inhibition,[1],3.52%
same,inhibition,[2],2.64%
same,inhibition,[3],9.12%
CN1CCN(Cc2ccc(-c3cc4c(Nc5ccc(OCc6cccc(F)c6)c(Cl)c5)ncnc4s3)[nH]2)CC1,inhibition,[1],12.7%
same,inhibition,[2],11.4%
same,inhibition,[3],8.25%
COc1ccccc1CCNC(=O)c1cnc(N2CCN(c3ccncc3)CC2)c(Cl)c1,inhibition,[1],74.5%
same,inhibition,[2],83.8%
same,inhibition,[3],82.9%
CC(C)n1ncc2c(C(=O)N3CCCC4CCCCC43)cc(C3CC3)nc21 (centres undefined),inhibition,[1],5.54%
same,inhibition,[2],6.45%
same,inhibition,[3],5.73%
Nc1nc(N)c2c(ccc3c2ccn3CCCC2CCCNC2)n1 (centres undefined),inhibition,[1],0.22%
same,inhibition,[2],-0.13%
same,inhibition,[3],1.44%
Cc1ccc(N2CCN(CCCCNC(=O)c3ccc(NC(=O)c4ccc(Cl)cc4)cc3)CC2)c(C)c1,inhibition,[1],3.93%
same,inhibition,[2],5.9%
same,inhibition,[3],2.64%
Nc1cccc(CNCc2ccc(-c3ccc(-c4nc5cc(F)ccc5[nH]4)s3)cc2)c1,inhibition,[1],-2.38%
same,inhibition,[2],0.25%
same,inhibition,[3],-1.11%
CCOc1c(CCNCCCCNCCc2ccc3ccccc3c2OCC)ccc2ccccc12,inhibition,[1],111%
same,inhibition,[2],112%
same,inhibition,[3],111%
Cc1cccc(NC(=S)NC2CCN(CCCCCNC(=O)/C=C/c3ccc(Cl)c(Cl)c3)CC2)c1,inhibition,[1],0.27%
same,inhibition,[2],1.13%
same,inhibition,[3],0.99%
COc1cccc(Nc2nccc(-c3c(-c4cccc(NC(=O)c5c(F)cccc5F)c4)nn4ccccc34)n2)c1,inhibition,[1],5%
same,inhibition,[2],13.3%
same,inhibition,[3],5.92%
CC(=O)Nc1nc(C(=O)Nc2cccc(-c3ccc(-c4nc5ccccc5[nH]4)cc3)c2)cs1,inhibition,[1],13%
same,inhibition,[2],11.8%
same,inhibition,[3],10.3%
Cc1ccc(CNC(=O)[C@H](Cc2ccccc2)Nc2cc(C)nc(NCc3ccccc3C)n2)cc1,inhibition,[1],5.69%
same,inhibition,[2],5.01%
same,inhibition,[3],2.6%
Cc1cc(=NN=Cc2ccc(Cl)cc2)c2ccc(F)cc2[nH]1,inhibition,[1],2.07%
same,inhibition,[2],2.71%
same,inhibition,[3],1.54%
CCCCCCCN1CC[C@@H](CCCc2ccnc3ccc(OC)cc23)[C@@H](CNC)C1,inhibition,[1],0.83%
same,inhibition,[2],-1.11%
same,inhibition,[3],-0.87%
CC1CCN(Cc2cccc(C(=O)NCc3ccc(F)c(-c4cccc(CN5CCN[C@@H](C)C5)c4)c3)c2)CC1,inhibition,[1],1.17%
same,inhibition,[2],0.82%
same,inhibition,[3],1.82%
CCc1c(CCNCCCCCCNCCc2ccc(OC)cc2)ccc(OC)c1OC,inhibition,[1],5.63%
same,inhibition,[2],5.5%
same,inhibition,[3],5.8%
CC1(C)C(=O)Nc2ccccc2N1C(=O)CN1CCN(c2ccccc2O)CC1,inhibition,[1],0.51%
same,inhibition,[2],-0.55%
same,inhibition,[3],-3.82%
O=C(Nc1ccc(-c2cccc(-c3nc4cc(C(F)(F)F)ccc4[nH]3)c2)cc1)c1ccncc1,inhibition,[1],0.97%
same,inhibition,[2],1.99%
same,inhibition,[3],1.87%
CC(=O)Nc1nc(C(=O)Nc2cccc(-c3ccc(-c4nc5cccc(C)c5[nH]4)s3)c2)cs1,inhibition,[1],6.86%
same,inhibition,[2],11.9%
same,inhibition,[3],8.32%
O=C(Nc1ccc(-c2cccc(-c3nc4cc(C(F)(F)F)ccc4[nH]3)c2)cc1)c1ccc(=O)[nH]n1,inhibition,[1],3.7%
same,inhibition,[2],2.75%
same,inhibition,[3],2.97%
N=C(NC1CC1)c1ccc2[nH]c(CCCCCc3nc4cc(C(=N)NC5CC5)ccc4[nH]3)nc2c1,inhibition,[1],-1.14%
same,inhibition,[2],-0.68%
same,inhibition,[3],1.61%
